# From PubChem BioAssay (NCI)
# About 79,000 compounds went through this panel and 15% of them were active in at least one assay; those are over-represented in the sample as a whole. Active and inactive are the calls of the source. Rule as the data show it: active = growth inhibition above about 70%; inactive = the rest.
# Assay: NCI Yeast Anticancer Drug Screen. Data for the rad50 strain (AID 155);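 also: 0% = growth of vehicle-only cultures of the same strain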
# Conditions: S. cerevisiae rad50 strain growth inhibition; at 50.0 µM; stronger effect = higher value
# Outline: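 Relative growth inhibition (compound vs vehicle) was measured in yeast with a defined repair-gene alteration.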
row,Structure (SMILES),growth inhibition
1,O=C(OCC1OC(OC(=O)N(c2ccccc2)c2ccccc2)C(OS(=O)(=O)c2ccc([N+](=O)[O-])cc2)C1OC(=O)c1ccccc1)c1ccccc1 (stereo not given),34.1% (inactive)
2,CC(C)C(=O)Nc1ccc(Cl)c(Cl)c1,33.9% (inactive)
3,Clc1ccc(C(=C(c2ccc(Cl)cc2)c2ccc(Cl)cc2)c2ccc(Cl)cc2)cc1,-3.85% (inactive)
4,COC(=O)Nc1cccc(OC(=O)Nc2cccc(Cl)c2)c1,10.3% (inactive)
5,COc1cc(C2=N/C(=C\c3cc(Cl)cc(Cl)c3O)C(=O)O2)cc(OC)c1OC,-33.7% (inactive)
6,CSc1ccc(NC(=O)Oc2cc(C)c(Cl)cc2C(C)C)cc1,39.6% (inactive)
7,c1ccc(C2=NOC(c3ccccc3)N2C23CC4CC(CC(C4)C2)C3)cc1 (stereo not given),2.9% (inactive)
8,O=C1c2ccccc2CN(C(=Nc2ccccc2)Nc2ccccc2)c2ccccc21,15.1% (inactive)
9,O=c1c2ccccc2nc(-c2ccccc2)n1/N=C/c1cccnc1,0.9% (inactive)
10,Cc1ccc(C(=O)N/N=C/c2c(O)ccc3ccccc23)cc1,-4.7% (inactive)
11,C[n+]1ccccc1/C=C/c1csc2ccccc12,-0.85% (inactive)
12,CNCCCN1CCCCC1,31.8% (inactive)
13,CN1CN(c2ccccc2)C2(CCN(c3nc4ccccc4s3)CC2)C1=O,-29.7% (inactive)
14,CC1(C)CC[C@]2(C(=O)O)CC[C@]3(C)C(=CC[C@@H]4[C@@]5(C)CC[C@H](OC6OC(CO)C(O)C(O)C6OC6OC(CO)C(O)C(O)C6O)C(C)(C)[C@@H]5CC[C@]43C)[C@@H]2C1 (stereo not given in full),86.8% (active)
15,Cc1cc(=O)oc2c(C(=O)/C=C/N(C)C)c(O)ccc12,-29.9% (inactive)
16,CS1(C)=NC(=O)C2=C(N=1)c1ccccc1S2(=O)=O,-10.9% (inactive)
17,O=C(Nc1cc(C(F)(F)F)ccc1Cl)N(Cc1ccccc1)c1ccccc1,-10.3% (inactive)
18,CN(C)c1ncnc2c1ncn2C1OC(CO)C(O)C1O (stereo not given),14.2% (inactive)
19,CCCNC(=S)/N=C/c1c(O)c2ccccc2[nH]c1=O,-40% (inactive)
20,C1=C(c2ccccc2)C(OC2Oc3ccccc3C=C2c2ccccc2)Oc2ccccc21 (stereo not given),23.1% (inactive)

row,Structure (SMILES),growth inhibition
1,O=C1c2ccccc2C(=O)c2c(Nc3ccc4c5c(cccc35)C(=O)c3ccccc3-4)cccc21,23.1% (inactive)
2,N#C/C=C\c1ccc(C#N)cc1,28.1% (inactive)
3,Cc1cccc2c(C=O)c[nH]c12,8.9% (inactive)
4,O=c1[nH]c(=S)[nH]c2[nH]ccc12,6.75% (inactive)
5,C1=C(N2CCOCC2)/C(=C2\SC(=Nc3ccccc3)C(=Nc3ccccc3)N2c2ccccc2)CC1,-5.8% (inactive)
6,CCCCCCCCC(C)C,1.25% (inactive)
7,O=S(O)CCCCSSCC(O)CO (stereo not given),22.5% (inactive)
8,CC(=O)Nc1ccc(S(=O)(=O)n2c(=O)oc3cc(Cl)ccc32)cc1,3.4% (inactive)
9,Cc1cccc(NCN2C(=O)c3ccccc3C2=O)c1,-1.8% (inactive)
10,CSCCCC(N)=O,1.85% (inactive)
11,O=C1CC2(CCCCC2)CC(=O)N1,-6.25% (inactive)
12,COC(=O)C(Cc1nc2ccccc2[nH]c1=O)C(NO)C(=O)Nc1c(Cl)cc([N+](=O)[O-])cc1Cl (stereo not given),-3.85% (inactive)
13,CC(=O)OCCc1cccc(C)c1,3.9% (inactive)
14,CCCCCNC(=O)c1csc(-c2csc(CCNC(C)=O)n2)n1,-18.9% (inactive)
15,COc1ccc2nc(N/N=C/C(C)=N/Nc3cc(C)c4cc(OC)ccc4n3)cc(C)c2c1,-3% (inactive)
16,CC1(C)C=C(O)C=C(O)C1,14.2% (inactive)
17,O=C(CSSCC(=O)Nc1ccccc1O)Nc1ccccc1O,-11.2% (inactive)
18,COc1ccc(C2SCC(=O)N2NC(=O)c2ccc(NC(C)=O)cc2)c(OC)c1 (stereo not given),-27.7% (inactive)
19,CN(C)CC1CCCC(CN(C)C)C1OC(=O)c1ccccc1 (stereo not given),23% (inactive)
20,NC(=O)c1ccccc1NC(=O)C(=O)C(C(=O)c1ccc2ccccc2c1)C1OC(=O)c2ccccc21 (stereo not given),0.7% (inactive)

# Assay: NCI Yeast Anticancer Drug Screen. Data for the mec2-1 strain (AID 157)
# Conditions: S. cerevisiae mec2-1 strain, at 50.0 µM, stronger effect = higher value
# Outline: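 Growth inhibition is read against vehicle-treated controls after compound exposure of the mec2-1 yeast strain, which is defective in DNA damage repair or cell cycle control.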
row,Structure (SMILES),growth inhibition
1,O=C(OCC1OC(OC(=O)N(c2ccccc2)c2ccccc2)C(OS(=O)(=O)c2ccc([N+](=O)[O-])cc2)C1OC(=O)c1ccccc1)c1ccccc1 (stereo not given),-5.05% (inactive)
2,CC(C)C(=O)Nc1ccc(Cl)c(Cl)c1,6.35% (inactive)
3,Clc1ccc(C(=C(c2ccc(Cl)cc2)c2ccc(Cl)cc2)c2ccc(Cl)cc2)cc1,5.4% (inactive)
4,COC(=O)Nc1cccc(OC(=O)Nc2cccc(Cl)c2)c1,25.2% (inactive)
5,COc1cc(C2=N/C(=C\c3cc(Cl)cc(Cl)c3O)C(=O)O2)cc(OC)c1OC,-23.6% (inactive)
6,CSc1ccc(NC(=O)Oc2cc(C)c(Cl)cc2C(C)C)cc1,94.8% (active)
7,c1ccc(C2=NOC(c3ccccc3)N2C23CC4CC(CC(C4)C2)C3)cc1 (stereo not given),4.4% (inactive)
8,O=C1c2ccccc2CN(C(=Nc2ccccc2)Nc2ccccc2)c2ccccc21,2.95% (inactive)
9,O=c1c2ccccc2nc(-c2ccccc2)n1/N=C/c1cccnc1,49.5% (inactive)
10,Cc1ccc(C(=O)N/N=C/c2c(O)ccc3ccccc23)cc1,20.7% (inactive)
11,C[n+]1ccccc1/C=C/c1csc2ccccc12,5.35% (inactive)
12,CNCCCN1CCCCC1,16% (inactive)
13,CN1CN(c2ccccc2)C2(CCN(c3nc4ccccc4s3)CC2)C1=O,-6.1% (inactive)
14,CC1(C)CC[C@]2(C(=O)O)CC[C@]3(C)C(=CC[C@@H]4[C@@]5(C)CC[C@H](OC6OC(CO)C(O)C(O)C6OC6OC(CO)C(O)C(O)C6O)C(C)(C)[C@@H]5CC[C@]43C)[C@@H]2C1 (stereo not given in full),86.7% (active)
15,Cc1cc(=O)oc2c(C(=O)/C=C/N(C)C)c(O)ccc12,4.1% (inactive)
16,CS1(C)=NC(=O)C2=C(N=1)c1ccccc1S2(=O)=O,-6% (inactive)
17,O=C(Nc1cc(C(F)(F)F)ccc1Cl)N(Cc1ccccc1)c1ccccc1,-15.9% (inactive)
18,CN(C)c1ncnc2c1ncn2C1OC(CO)C(O)C1O (stereo not given),20% (inactive)
19,CCCNC(=S)/N=C/c1c(O)c2ccccc2[nH]c1=O,-44.6% (inactive)
20,C1=C(c2ccccc2)C(OC2Oc3ccccc3C=C2c2ccccc2)Oc2ccccc21 (stereo not given),-2.15% (inactive)

row,Structure (SMILES),growth inhibition
1,O=C1c2ccccc2C(=O)c2c(Nc3ccc4c5c(cccc35)C(=O)c3ccccc3-4)cccc21,6.25% (inactive)
2,N#C/C=C\c1ccc(C#N)cc1,-1.5% (inactive)
3,Cc1cccc2c(C=O)c[nH]c12,-3.1% (inactive)
4,O=c1[nH]c(=S)[nH]c2[nH]ccc12,-13.9% (inactive)
5,C1=C(N2CCOCC2)/C(=C2\SC(=Nc3ccccc3)C(=Nc3ccccc3)N2c2ccccc2)CC1,-5.4% (inactive)
6,CCCCCCCCC(C)C,3.35% (inactive)
7,O=S(O)CCCCSSCC(O)CO (stereo not given),9.65% (inactive)
8,CC(=O)Nc1ccc(S(=O)(=O)n2c(=O)oc3cc(Cl)ccc32)cc1,-2.6% (inactive)
9,Cc1cccc(NCN2C(=O)c3ccccc3C2=O)c1,8.75% (inactive)
10,CSCCCC(N)=O,-11.3% (inactive)
11,O=C1CC2(CCCCC2)CC(=O)N1,-5.05% (inactive)
12,COC(=O)C(Cc1nc2ccccc2[nH]c1=O)C(NO)C(=O)Nc1c(Cl)cc([N+](=O)[O-])cc1Cl (stereo not given),-7.4% (inactive)
13,CC(=O)OCCc1cccc(C)c1,-17.9% (inactive)
14,CCCCCNC(=O)c1csc(-c2csc(CCNC(C)=O)n2)n1,4.85% (inactive)
15,COc1ccc2nc(N/N=C/C(C)=N/Nc3cc(C)c4cc(OC)ccc4n3)cc(C)c2c1,4.8% (inactive)
16,CC1(C)C=C(O)C=C(O)C1,2.8% (inactive)
17,O=C(CSSCC(=O)Nc1ccccc1O)Nc1ccccc1O,-8.15% (inactive)
18,COc1ccc(C2SCC(=O)N2NC(=O)c2ccc(NC(C)=O)cc2)c(OC)c1 (stereo not given),-7.5% (inactive)
19,CN(C)CC1CCCC(CN(C)C)C1OC(=O)c1ccccc1 (stereo not given),-5.15% (inactive)
20,NC(=O)c1ccccc1NC(=O)C(=O)C(C(=O)c1ccc2ccccc2c1)C1OC(=O)c2ccccc21 (stereo not given),-2.15% (inactive)
